Source: PubChem BioAssay AID504710 (Sanford-Burnham Center for Chemical Genomics, 2011)
Values without a mark were called inactive. The source made the active and inactive calls.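 Rule for the calls: active = inhibition reaching about 16% in any single replicate (limit read from the data); inactive = the rest.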

Biological target: Hexokinase HKDC1 (Homo sapiens) (UniProt Q2TB90)
Experiment: compounds lowering human HKDC1 activity – biochemical, single concentration, confirmation (AID 504710)
Conditions: recombinant HKDC1, G6PDH/diaphorase/resazurin fluorescence; at 20 µM; hits give high values

Sequence of Hexokinase HKDC1 (Homo sapiens) (Q2TB90 whole entry, looked up): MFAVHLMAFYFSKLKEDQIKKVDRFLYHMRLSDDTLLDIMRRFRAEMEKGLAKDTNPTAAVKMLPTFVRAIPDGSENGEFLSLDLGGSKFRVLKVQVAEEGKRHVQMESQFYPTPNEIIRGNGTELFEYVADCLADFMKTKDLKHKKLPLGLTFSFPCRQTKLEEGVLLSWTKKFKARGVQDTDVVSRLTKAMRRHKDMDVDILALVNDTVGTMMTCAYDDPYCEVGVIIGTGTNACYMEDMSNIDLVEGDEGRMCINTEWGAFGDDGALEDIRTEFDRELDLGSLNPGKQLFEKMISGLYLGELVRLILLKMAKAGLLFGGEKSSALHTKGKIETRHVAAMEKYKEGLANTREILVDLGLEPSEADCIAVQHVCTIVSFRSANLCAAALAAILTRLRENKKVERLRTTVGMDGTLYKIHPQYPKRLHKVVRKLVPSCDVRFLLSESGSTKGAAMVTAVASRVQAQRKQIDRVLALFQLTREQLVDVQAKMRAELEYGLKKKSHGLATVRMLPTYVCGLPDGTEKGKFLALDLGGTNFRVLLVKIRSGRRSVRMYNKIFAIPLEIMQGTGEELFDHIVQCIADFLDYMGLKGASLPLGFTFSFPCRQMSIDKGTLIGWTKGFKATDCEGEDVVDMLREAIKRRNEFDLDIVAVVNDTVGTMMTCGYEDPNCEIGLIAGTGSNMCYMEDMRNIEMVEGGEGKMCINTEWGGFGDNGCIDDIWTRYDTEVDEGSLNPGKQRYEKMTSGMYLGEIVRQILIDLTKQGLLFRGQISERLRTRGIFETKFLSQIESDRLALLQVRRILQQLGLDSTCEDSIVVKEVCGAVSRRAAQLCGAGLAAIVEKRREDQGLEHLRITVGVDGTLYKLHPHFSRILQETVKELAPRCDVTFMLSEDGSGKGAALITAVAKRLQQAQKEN

| SMILES | inhibition |
| --- | --- |
| Cc1cc2nnc(SCC(=O)Nc3cc(S(=O)(=O)N4CCOCC4)ccc3Cl)n2c2ccccc12 | 37.4% (active) |
| Cc1ccc2oc(=O)c3cnn(CC(=O)N4CCCCCC4)c3c2c1 | -63.5% |
| CCOC(=O)C1=C(Cc2ccc(F)cc2)C(=O)c2ccccc2C1=O | 59.2% (active) |
| Cc1cc(C2=NNC(=Nc3ccc(S(=O)(=O)N4CCOCC4)cc3)SC2)c(C)n1CC1CCCO1 (configuration not stated) | -55.8% |
| Cc1ccc(N=C2C(=S)N(c3ccc(C)cc3)C(=N)N2/N=C/c2ccc(Cl)cc2)cc1 | -45.3% |
| O=S(=O)(c1ccc(NC(=S)NN=C(Cc2ccccc2)Cc2ccccc2)cc1)N1CCOCC1 | -43.9% |
| Cc1cc(Oc2ccc(C(C)(C)C)cc2)nc(N2CCOCC2)n1 | -37% |
| COc1cc2c(cc1OC)-c1cc(NCc3ccccn3)nc(=O)n1CC2 | 54% (active) |
| COc1ccc(-c2cc(C(=O)NNC(=S)NC(=O)c3c(-c4ccccc4)noc3C)[nH]n2)cc1 | -50.1% |
| CC(=O)Oc1cccc2c1C(=O)C1CC=CC(OC(C)=O)C1C2=O (configuration not stated) | -65.8% |
| COc1ccc(N=C2NN=C(c3ccc4c(c3)OCCO4)CS2)cc1 | -33.1% |
| COc1cc(/C=C2/C(=O)NN(c3ccc(Cl)c(Cl)c3)C2=O)cc([N+](=O)[O-])c1O | 33.1% (active) |
| O=S(=O)(O)c1ccc(O)c2cc(Nc3ccccc3)ccc12 | 44.1% (active) |
| Cc1ccc(S(=O)(=O)Nc2c(O)ccc3ccccc23)cc1 | 35.5% (active) |
| O=C1C(=O)c2c(C(=O)c3ccccc3)coc2-c2ccccc21 | 53.2% (active) |
| C=CCn1c(SCC(=O)Nc2sc3c(c2C#N)CCC(C)C3)nc2cc(C(=O)O)ccc2c1=O (configuration not stated) | 32.7% (active) |
| O=C(O)COc1ccc(/C=N/NC(=O)c2ccc(-c3csc(Nc4ccc(Cl)cc4)n3)cc2)cc1 | 24.2% (active) |
| O=S(=O)(Nc1ccc(O)c2ccccc12)c1cccs1 | 30.6% (active) |
| O=C1C(C2=C(O)c3ccccc3C2=O)=Nc2ccccc21 | -162% |

| SMILES | inhibition |
| --- | --- |
| COc1cc(OC)cc(C(=O)NC(=S)NNC(=O)c2cnccn2)c1 | -40% |
| O=C(CNC(=O)c1ccc2c(c1)OCCO2)N/N=C/c1ccc(O)cc1O | 18.4% (active) |
| COc1cc(NC(=O)c2cnc(N)s2)cc(C(=O)Nc2cccc(C(F)(F)F)c2)c1 | 41.2% (active) |
| CCCOc1ccc(/C=N/NC(=S)Nc2ccccc2[N+](=O)[O-])c(O)c1 | -47.6% |
| O=C(Nc1ccc(N2CCCC2)cc1)c1cccc(-c2cc3ccccc3oc2=O)c1 | -24.8% |
| COC1=CC(=O)C(C2CC(=O)c3c(O)cc(O)cc3O2)=CC1=O (configuration not stated) | 39.8% (active) |
| O=C(O)c1ccc(NC2=C(Cl)C(=O)c3ccccc3C2=O)cc1 | -94.3% |
| CCN=C1NN=C(c2ccc(C)cc2)CS1 | -52% |
| COc1ccc(-c2[nH]c(-c3ccc(SC)cc3)nc2SCC(=O)Nc2nccs2)cc1 | -36.1% |
| CCOC(=O)c1ccc(NC(=O)CSc2ccc(-c3ccccn3)nn2)cc1 | 31.3% (active) |
| O=S(=O)(Nc1cc(Sc2ncn[nH]2)c(O)c2ccccc12)c1ccccc1 | 48.4% (active) |
| CC(=NNC(=S)N1CCN(C2CCCCCC2)CC1)c1ccccn1 | -39.9% |
| Cc1cc2cc(CCNC(=O)c3ccc(S(=O)(=O)N4CCCC4)cc3)c(=O)[nH]c2cc1C | 53.2% (active) |
| Cc1cc(C)c(S(=O)(=O)/N=C2\C=C(Nc3ccc(C(=O)O)cc3)C(=O)c3ccccc32)c(C)c1 | 39.5% (active) |
| Cc1[nH]n(-c2ccccc2)c(=O)c1/C=N/Nc1nncc(-c2ccccc2)n1 | -60.6% |
| Cc1onc(-c2ccccc2)c1C(=O)NNC(=S)NC(=O)c1ccc(Br)cc1 | -56.7% |
| Cc1cc(C)nc(/N=c2/ssnc2Cl)c1 | -84.2% |
| CCc1ccc(S(=O)(=O)/N=C2/C=C(Sc3ncn[nH]3)C(=O)c3ccccc32)cc1 | 73% (active) |
